Values joined by “and” are separate entries in the source; they are usually repeats but may differ in a detail not shown here. Equal entries are not always repeated. The panel holds about 83,000 compounds, 20% with a hit somewhere; the sample as a whole holds those more often.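 Each cell line was grown in a 96-well plate and treated with one concentration of compound for 48 hours. Values below 10 were considered active.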 Active and inactive are the calls of the source.

Some test systems named below: HCT-15 colon; HT29 colon; SNB-75 CNS; SNB-19 CNS; U251 CNS; PC-3 prostate; SK-MEL-5 melanoma; UACC-62 melanoma; LOX IMVI melanoma; SK-MEL-28 melanoma; SK-MEL-2 melanoma; EKVX NSCLC; SN12C renal; TK-10 renal; ACHN renal; CAKI-1 renal; A498 renal; CCRF-CEM leukemia; MOLT-4 leukemia; UO-31 renal.
What all share (experiment): NCI-60 one-dose screen, 48 h (100 = growth as untreated, 0 = no growth, -100 = all killed)
What all share (settings): 10 µM unless noted

Turning to `NCCSC(C[N+](=O)[O-])c1ccccc1Cl` (centres undefined), the growth in the experiment on HCT-15 colon is 22.4% (inactive); in the experiment with HT29 colon, 36% (inactive); in the experiment on SNB-75 CNS it was 105% (inactive); in the experiment with SNB-19 CNS, 102% (inactive); in the experiment with U251 CNS, 77.6% (inactive); with PC-3 prostate it was 68.1% (inactive). Moreover, the growth was 85.1% (inactive) with SK-MEL-5 melanoma; 92.6% (inactive) in the experiment on UACC-62 melanoma; 31.4% (inactive) with LOX IMVI melanoma; -20.5% (active) in the experiment on SK-MEL-28 melanoma; 34.9% (inactive) in the experiment on SK-MEL-2 melanoma; 100% (inactive) with EKVX NSCLC. For the same compound, the growth with SN12C renal is 104% (inactive); with TK-10 renal, 51.8% (inactive); with ACHN renal, 107% (inactive); in the experiment on CAKI-1 renal, 99.8% (inactive); in the experiment on A498 renal it was 36% (inactive); in the experiment on CCRF-CEM leukemia it was 0.339% (active). Besides, the growth in the experiment on MOLT-4 leukemia was -32.1% (active).
Regarding `CCOC(=O)Nc1nc2ccccc2[nH]1`, the growth with HCT-15 colon is 102% (inactive) and 17.9% (inactive); with HT29 colon, 104% (inactive) and 20.8% (inactive); with SNB-75 CNS, 102% (inactive) and 23.3% (inactive); in the experiment on SNB-19 CNS it was 99.9% (inactive) and 31.5% (inactive); in the experiment with U251 CNS, 96.1% (inactive) and 26.2% (inactive); in the experiment on PC-3 prostate it was 98.7% (inactive) and 48% (inactive). Besides, the growth in the experiment on SK-MEL-5 melanoma was 113% (inactive) and 19.3% (inactive); with UACC-62 melanoma, 102% (inactive) and 30.8% (inactive); in the experiment with LOX IMVI melanoma it was 99.8% (inactive) and 43.8% (inactive); in the experiment on SK-MEL-28 melanoma, 109% (inactive) and 32.6% (inactive); in the experiment with SK-MEL-2 melanoma, 110% (inactive) and 51% (inactive); in the experiment with EKVX NSCLC it was 95.6% (inactive) and 68.4% (inactive). For the same compound, the growth in the experiment with SN12C renal is 95.1% (inactive) and 34.9% (inactive); in the experiment with TK-10 renal, 111% (inactive) and 64.6% (inactive); in the experiment with ACHN renal, 103% (inactive) and 52.6% (inactive); in the experiment on CAKI-1 renal, 93.6% (inactive) and 40.7% (inactive); in the experiment on A498 renal, 117% (inactive) and 42.3% (inactive); in the experiment with CCRF-CEM leukemia, 98.9% (inactive) and 27.8% (inactive). Moreover, the growth with MOLT-4 leukemia is 120% (inactive) and 16.7% (inactive).
For `OC(COc1cccc2ccccc12)CN1CCN(c2ccc(Cl)cc2)CC1` (centres undefined), the growth in the experiment with HCT-15 colon is 87.4% (inactive) and 101% (inactive); with HT29 colon it was 82.9% (inactive) and 88.9% (inactive); in the experiment with SNB-75 CNS, 73.7% (inactive) and 88% (inactive); in the experiment with SNB-19 CNS it was 87.6% (inactive) and 90.2% (inactive); in the experiment on U251 CNS it was 69.9% (inactive) and 108% (inactive); with PC-3 prostate it was 88.4% (inactive). The growth in the experiment on SK-MEL-5 melanoma was 87.6% (inactive) and 102% (inactive); with UACC-62 melanoma it was 98% (inactive) and 85% (inactive); in the experiment with LOX IMVI melanoma, 86.3% (inactive) and 82.2% (inactive); in the experiment on SK-MEL-28 melanoma, 107% (inactive) and 114% (inactive); with SK-MEL-2 melanoma, 103% (inactive) and 98.8% (inactive); with EKVX NSCLC, 108% (inactive) and 94.9% (inactive). The growth in the experiment on SN12C renal is 98.5% (inactive) and 97.8% (inactive); in the experiment on UO-31 renal, 80.2% (inactive) and 63.6% (inactive); in the experiment with ACHN renal, 68.6% (inactive) and 102% (inactive); with CAKI-1 renal, 85.5% (inactive); in the experiment with CCRF-CEM leukemia, 83.3% (inactive); in the experiment with MOLT-4 leukemia it was 110% (inactive).
With `CCN(CC)CCCC(CNc1ccnc2cc(Cl)ccc12)c1ccc(Cl)cc1` (centres undefined), the growth in the experiment with HCT-15 colon is -29.5% (active) and 5.81% (active); with HT29 colon, 3.38% (active) and -5.84% (active); in the experiment on SNB-75 CNS, -76.2% (active) and -39.9% (active); with SNB-19 CNS, 2.34% (active) and 92.4% (inactive); in the experiment on U251 CNS it was -71.9% (active) and -57.4% (active); in the experiment with PC-3 prostate it was 34.2% (inactive) and 19.3% (inactive). For the same compound, the growth is -92.8% (active) and -96.9% (active) in the experiment on SK-MEL-5 melanoma; -77.6% (active) and 97.7% (inactive) with UACC-62 melanoma; -85.5% (active) and -13% (active) in the experiment on LOX IMVI melanoma; -83.7% (active) and -85.7% (active) with SK-MEL-28 melanoma; -56.2% (active) and -67.7% (active) with SK-MEL-2 melanoma; -3.66% (active) and 12.1% (inactive) with EKVX NSCLC. Besides, the growth in the experiment with SN12C renal was -3.18% (active) and 84.7% (inactive); with UO-31 renal, -91.5% (active) and -65.7% (active); in the experiment on ACHN renal, -80.7% (active) and 2.15% (active); in the experiment on CAKI-1 renal, -64.4% (active) and -63.6% (active); with A498 renal it was 42.3% (inactive) and -81.8% (active); in the experiment on CCRF-CEM leukemia, -17.5% (active) and -46.6% (active). In addition, the growth in the experiment on MOLT-4 leukemia was -18% (active) and -51.4% (active).
With `COc1ccccc1/C=N\N=C(N/N=C/c1ccccc1OC)N/N=C/c1ccccc1OC`, the growth is 55.9% (inactive) and 32.1% (inactive) with HCT-15 colon; 23.7% (inactive) and 12.9% (inactive) in the experiment with HT29 colon; 86.7% (inactive) and 71.1% (inactive) with SNB-75 CNS; 59% (inactive) and 23.7% (inactive) in the experiment with SNB-19 CNS; 39.3% (inactive) and 15.3% (inactive) with U251 CNS; 41.2% (inactive) and 19.7% (inactive) in the experiment on PC-3 prostate. In addition, the growth is 69.8% (inactive) and -91.3% (active) with SK-MEL-5 melanoma; 55.5% (inactive) and 19.7% (inactive) in the experiment on UACC-62 melanoma; 28.6% (inactive) in the experiment on LOX IMVI melanoma; 78.8% (inactive) and 64.5% (inactive) with SK-MEL-28 melanoma; 47.5% (inactive) and 31.8% (inactive) in the experiment on SK-MEL-2 melanoma; 74.4% (inactive) and 48.3% (inactive) in the experiment with EKVX NSCLC. The growth in the experiment with SN12C renal was 77.2% (inactive) and 28.4% (inactive); with UO-31 renal, 50.4% (inactive) and -10.3% (active); in the experiment with ACHN renal it was 63.8% (inactive) and 40.6% (inactive); with CAKI-1 renal it was 43.6% (inactive) and 33.7% (inactive); in the experiment with A498 renal it was 100% (inactive) and 72.2% (inactive); in the experiment on CCRF-CEM leukemia, 39.9% (inactive) and 23.4% (inactive). Further, in the experiment with MOLT-4 leukemia, the growth is 31.1% (inactive) and 8.9% (active).
